Test results published in the supplement of paper PMC11732987, “Enantioselective OTUD7B fragment discovery through chemoproteomics screening and high-throughput optimisation” (Communications Chemistry, 2025).

What was measured:
Experiment in all cases: log2 ratio of Biotin-Ahx-Ub-VS probe labelling (fragment/DMSO); higher = less target engagement (more negative = stronger competition), active = hit call of the paper (q ≤ 0.05, log2 ratio ≤ -1)
Details in all cases: compound concentration: 200 uM; treatment time: 3 h
USP42 = target: T1, USP42 (UniProt Q9H9J4)
T1 sequence (whole entry): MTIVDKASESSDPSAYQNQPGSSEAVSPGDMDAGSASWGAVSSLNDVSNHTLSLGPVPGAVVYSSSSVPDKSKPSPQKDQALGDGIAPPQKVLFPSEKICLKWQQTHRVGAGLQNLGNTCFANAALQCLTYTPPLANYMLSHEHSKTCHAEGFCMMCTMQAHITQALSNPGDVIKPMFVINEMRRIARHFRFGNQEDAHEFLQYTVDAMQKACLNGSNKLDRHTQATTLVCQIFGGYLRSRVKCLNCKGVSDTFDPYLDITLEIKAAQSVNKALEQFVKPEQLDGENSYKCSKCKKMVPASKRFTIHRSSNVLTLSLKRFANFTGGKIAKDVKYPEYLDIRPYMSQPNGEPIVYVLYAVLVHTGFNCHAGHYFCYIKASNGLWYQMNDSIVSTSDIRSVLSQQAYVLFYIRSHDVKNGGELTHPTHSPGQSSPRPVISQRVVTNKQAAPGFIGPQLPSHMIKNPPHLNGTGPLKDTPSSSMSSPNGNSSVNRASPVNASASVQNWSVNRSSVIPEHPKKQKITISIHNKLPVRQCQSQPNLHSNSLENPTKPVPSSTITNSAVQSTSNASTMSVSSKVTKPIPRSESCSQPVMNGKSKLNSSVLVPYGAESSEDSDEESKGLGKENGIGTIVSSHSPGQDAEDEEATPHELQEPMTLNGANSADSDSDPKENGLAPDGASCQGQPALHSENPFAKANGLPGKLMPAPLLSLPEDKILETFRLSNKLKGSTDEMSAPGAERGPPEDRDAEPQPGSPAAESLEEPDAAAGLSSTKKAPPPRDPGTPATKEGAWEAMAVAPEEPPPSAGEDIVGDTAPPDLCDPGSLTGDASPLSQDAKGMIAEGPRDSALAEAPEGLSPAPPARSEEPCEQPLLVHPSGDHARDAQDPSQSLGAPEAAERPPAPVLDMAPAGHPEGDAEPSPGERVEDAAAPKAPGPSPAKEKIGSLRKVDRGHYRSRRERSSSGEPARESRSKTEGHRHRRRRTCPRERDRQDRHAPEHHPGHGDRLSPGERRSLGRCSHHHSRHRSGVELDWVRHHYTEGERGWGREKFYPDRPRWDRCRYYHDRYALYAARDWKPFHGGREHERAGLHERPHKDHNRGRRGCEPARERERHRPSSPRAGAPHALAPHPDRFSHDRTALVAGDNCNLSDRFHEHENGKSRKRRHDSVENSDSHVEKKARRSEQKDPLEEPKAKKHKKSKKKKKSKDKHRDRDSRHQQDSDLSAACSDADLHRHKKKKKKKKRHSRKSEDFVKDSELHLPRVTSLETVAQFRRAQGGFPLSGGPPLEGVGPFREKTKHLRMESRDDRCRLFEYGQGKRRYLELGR
In short: (§1)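 HEK293T lysate (495 µg per sample, in Tris/CHAPS/IGEPAL buffer with protease inhibitors) was exposed in triplicate for 3 h to fragment at 200 µM or to vehicle, then to Biotin-Ahx-Ub-VS at 0.5 µM final for 1 h. Labelled DUBs were enriched on NeutrAvidin, digested with LysC and trypsin, and analysed by diaPASEF LC-MS/MS. Spectronaut label-free quantities were normalised to the global median, and values are average log2 ratios of fragment over vehicle from an unpaired t-test. Only proteins with ≥2 unique peptides were used.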

USP46 = USP46 (UniProt P62068)
In short: as §1

USP47 = target: T2, USP47 (UniProt Q96K76)
T2 sequence (whole entry): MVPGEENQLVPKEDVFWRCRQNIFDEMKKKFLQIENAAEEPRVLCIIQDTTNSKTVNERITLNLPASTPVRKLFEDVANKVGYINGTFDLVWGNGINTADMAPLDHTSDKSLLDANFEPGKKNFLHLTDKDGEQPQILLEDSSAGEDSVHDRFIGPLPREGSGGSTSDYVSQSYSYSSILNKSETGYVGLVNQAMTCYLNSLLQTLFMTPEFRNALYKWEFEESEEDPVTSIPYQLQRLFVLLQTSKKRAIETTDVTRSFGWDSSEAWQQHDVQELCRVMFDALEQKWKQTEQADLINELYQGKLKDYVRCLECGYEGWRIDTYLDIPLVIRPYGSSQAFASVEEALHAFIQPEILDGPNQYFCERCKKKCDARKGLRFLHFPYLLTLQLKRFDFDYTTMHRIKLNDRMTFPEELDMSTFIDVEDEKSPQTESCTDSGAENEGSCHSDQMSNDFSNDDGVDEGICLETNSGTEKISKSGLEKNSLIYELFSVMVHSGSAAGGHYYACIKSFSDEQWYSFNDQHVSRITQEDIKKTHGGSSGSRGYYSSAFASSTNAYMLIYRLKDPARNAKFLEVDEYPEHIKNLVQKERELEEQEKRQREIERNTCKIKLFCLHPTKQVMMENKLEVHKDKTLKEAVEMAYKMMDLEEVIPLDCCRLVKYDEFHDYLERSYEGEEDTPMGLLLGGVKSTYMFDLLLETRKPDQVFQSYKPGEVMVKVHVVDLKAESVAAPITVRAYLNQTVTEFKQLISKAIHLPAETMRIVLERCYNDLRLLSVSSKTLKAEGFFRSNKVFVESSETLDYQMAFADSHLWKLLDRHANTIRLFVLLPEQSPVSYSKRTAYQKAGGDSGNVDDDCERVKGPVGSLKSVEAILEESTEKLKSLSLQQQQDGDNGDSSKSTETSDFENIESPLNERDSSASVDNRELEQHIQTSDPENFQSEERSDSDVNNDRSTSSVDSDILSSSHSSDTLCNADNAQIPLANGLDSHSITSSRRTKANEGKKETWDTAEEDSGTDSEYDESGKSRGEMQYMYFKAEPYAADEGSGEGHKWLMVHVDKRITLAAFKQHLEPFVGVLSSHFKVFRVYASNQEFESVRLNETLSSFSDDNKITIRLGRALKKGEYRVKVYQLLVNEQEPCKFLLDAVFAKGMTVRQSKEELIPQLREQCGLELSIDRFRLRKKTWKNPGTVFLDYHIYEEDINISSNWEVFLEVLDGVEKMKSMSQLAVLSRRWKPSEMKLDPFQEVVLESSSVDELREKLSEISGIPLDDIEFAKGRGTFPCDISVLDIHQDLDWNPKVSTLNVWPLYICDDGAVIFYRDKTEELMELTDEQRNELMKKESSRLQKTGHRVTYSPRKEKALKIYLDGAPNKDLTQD
In short: as §1

USP48 = target: T3, USP48 (UniProt Q86UV5)
T3 sequence (whole entry): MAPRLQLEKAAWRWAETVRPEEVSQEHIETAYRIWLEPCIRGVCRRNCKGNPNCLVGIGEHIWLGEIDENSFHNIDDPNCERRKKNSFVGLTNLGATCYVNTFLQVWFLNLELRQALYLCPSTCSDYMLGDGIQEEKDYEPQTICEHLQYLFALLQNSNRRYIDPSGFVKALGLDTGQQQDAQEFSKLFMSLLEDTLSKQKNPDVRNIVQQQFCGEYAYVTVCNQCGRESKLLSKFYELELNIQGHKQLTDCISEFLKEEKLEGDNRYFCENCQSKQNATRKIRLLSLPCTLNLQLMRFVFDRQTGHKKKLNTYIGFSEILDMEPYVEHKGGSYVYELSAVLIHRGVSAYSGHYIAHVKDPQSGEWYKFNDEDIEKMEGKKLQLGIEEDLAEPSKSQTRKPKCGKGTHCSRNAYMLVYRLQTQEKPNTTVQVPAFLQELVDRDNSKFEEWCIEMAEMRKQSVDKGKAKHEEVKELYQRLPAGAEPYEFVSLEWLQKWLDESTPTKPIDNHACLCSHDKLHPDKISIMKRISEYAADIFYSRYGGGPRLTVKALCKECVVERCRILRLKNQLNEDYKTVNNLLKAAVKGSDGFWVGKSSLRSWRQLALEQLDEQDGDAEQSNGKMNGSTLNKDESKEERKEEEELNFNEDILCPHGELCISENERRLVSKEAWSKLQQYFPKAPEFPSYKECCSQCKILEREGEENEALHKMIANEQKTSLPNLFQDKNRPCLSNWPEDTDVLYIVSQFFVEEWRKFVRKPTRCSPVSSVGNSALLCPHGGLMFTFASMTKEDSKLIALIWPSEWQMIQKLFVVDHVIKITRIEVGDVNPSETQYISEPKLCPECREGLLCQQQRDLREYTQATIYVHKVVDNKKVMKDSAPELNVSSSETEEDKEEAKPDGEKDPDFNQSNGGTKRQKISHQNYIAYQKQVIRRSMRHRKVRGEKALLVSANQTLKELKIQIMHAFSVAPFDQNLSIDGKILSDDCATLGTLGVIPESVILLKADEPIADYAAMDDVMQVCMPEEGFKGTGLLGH
In short: as §1

USP5 = target: T4, USP5 (UniProt P45974)
T4 sequence (whole entry): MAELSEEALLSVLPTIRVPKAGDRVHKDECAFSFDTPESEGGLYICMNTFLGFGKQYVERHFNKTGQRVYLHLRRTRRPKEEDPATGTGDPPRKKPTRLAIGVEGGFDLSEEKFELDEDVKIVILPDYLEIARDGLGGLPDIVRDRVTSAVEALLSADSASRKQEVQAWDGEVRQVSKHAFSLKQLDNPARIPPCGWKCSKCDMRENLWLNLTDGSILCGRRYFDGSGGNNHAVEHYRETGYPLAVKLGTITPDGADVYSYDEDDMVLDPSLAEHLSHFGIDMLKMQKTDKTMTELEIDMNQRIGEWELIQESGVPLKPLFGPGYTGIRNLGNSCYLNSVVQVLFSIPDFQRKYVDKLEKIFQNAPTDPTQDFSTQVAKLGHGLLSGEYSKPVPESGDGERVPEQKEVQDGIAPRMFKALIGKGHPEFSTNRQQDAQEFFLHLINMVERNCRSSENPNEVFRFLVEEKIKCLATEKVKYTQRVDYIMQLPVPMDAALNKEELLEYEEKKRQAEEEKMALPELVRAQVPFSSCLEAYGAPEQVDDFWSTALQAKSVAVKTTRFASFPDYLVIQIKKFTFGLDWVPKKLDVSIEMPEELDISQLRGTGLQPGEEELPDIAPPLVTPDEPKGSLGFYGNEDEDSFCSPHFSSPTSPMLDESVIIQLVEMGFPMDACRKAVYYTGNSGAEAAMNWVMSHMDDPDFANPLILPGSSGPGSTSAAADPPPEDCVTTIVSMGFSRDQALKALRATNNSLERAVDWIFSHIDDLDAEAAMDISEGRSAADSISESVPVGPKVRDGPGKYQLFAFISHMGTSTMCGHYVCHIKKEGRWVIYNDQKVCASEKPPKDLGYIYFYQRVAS
In short: as §1

USP54 = USP54 (UniProt Q70EL1)
In short: as §1

USP7 = USP7 (UniProt Q93009)
In short: as §1

USP8 = target: T5, USP8 (UniProt P40818)
T5 sequence (whole entry): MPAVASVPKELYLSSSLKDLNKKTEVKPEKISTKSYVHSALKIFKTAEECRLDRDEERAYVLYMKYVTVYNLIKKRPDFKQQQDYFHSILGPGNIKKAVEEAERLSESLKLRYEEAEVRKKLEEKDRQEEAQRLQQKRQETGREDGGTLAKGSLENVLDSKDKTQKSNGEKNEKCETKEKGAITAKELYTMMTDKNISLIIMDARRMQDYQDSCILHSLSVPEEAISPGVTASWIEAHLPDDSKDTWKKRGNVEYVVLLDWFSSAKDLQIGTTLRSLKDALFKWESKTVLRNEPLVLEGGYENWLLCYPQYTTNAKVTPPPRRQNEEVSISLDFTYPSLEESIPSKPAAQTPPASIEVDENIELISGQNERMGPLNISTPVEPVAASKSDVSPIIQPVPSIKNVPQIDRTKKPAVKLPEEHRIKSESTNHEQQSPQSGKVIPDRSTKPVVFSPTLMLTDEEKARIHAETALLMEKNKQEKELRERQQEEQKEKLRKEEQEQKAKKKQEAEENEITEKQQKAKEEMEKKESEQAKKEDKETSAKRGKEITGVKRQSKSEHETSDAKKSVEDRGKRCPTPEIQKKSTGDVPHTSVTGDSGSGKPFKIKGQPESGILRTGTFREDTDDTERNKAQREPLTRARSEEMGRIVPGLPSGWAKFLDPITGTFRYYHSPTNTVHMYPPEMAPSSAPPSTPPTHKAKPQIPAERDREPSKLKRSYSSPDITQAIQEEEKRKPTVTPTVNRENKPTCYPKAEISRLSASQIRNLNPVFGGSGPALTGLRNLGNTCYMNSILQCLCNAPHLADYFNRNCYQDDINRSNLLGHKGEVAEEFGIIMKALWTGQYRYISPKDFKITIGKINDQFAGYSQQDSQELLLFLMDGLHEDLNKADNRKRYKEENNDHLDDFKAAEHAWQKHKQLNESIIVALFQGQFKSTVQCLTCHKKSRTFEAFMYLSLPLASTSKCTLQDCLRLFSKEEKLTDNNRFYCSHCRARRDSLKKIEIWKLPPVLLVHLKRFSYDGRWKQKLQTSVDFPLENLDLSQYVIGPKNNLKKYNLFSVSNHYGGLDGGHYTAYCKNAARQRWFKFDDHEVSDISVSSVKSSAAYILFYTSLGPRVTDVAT
In short: as §1

Measured: log2 ratio of Biotin-Ahx-Ub-VS probe labelling

Chain of USP54 (Q70EL1 whole entry): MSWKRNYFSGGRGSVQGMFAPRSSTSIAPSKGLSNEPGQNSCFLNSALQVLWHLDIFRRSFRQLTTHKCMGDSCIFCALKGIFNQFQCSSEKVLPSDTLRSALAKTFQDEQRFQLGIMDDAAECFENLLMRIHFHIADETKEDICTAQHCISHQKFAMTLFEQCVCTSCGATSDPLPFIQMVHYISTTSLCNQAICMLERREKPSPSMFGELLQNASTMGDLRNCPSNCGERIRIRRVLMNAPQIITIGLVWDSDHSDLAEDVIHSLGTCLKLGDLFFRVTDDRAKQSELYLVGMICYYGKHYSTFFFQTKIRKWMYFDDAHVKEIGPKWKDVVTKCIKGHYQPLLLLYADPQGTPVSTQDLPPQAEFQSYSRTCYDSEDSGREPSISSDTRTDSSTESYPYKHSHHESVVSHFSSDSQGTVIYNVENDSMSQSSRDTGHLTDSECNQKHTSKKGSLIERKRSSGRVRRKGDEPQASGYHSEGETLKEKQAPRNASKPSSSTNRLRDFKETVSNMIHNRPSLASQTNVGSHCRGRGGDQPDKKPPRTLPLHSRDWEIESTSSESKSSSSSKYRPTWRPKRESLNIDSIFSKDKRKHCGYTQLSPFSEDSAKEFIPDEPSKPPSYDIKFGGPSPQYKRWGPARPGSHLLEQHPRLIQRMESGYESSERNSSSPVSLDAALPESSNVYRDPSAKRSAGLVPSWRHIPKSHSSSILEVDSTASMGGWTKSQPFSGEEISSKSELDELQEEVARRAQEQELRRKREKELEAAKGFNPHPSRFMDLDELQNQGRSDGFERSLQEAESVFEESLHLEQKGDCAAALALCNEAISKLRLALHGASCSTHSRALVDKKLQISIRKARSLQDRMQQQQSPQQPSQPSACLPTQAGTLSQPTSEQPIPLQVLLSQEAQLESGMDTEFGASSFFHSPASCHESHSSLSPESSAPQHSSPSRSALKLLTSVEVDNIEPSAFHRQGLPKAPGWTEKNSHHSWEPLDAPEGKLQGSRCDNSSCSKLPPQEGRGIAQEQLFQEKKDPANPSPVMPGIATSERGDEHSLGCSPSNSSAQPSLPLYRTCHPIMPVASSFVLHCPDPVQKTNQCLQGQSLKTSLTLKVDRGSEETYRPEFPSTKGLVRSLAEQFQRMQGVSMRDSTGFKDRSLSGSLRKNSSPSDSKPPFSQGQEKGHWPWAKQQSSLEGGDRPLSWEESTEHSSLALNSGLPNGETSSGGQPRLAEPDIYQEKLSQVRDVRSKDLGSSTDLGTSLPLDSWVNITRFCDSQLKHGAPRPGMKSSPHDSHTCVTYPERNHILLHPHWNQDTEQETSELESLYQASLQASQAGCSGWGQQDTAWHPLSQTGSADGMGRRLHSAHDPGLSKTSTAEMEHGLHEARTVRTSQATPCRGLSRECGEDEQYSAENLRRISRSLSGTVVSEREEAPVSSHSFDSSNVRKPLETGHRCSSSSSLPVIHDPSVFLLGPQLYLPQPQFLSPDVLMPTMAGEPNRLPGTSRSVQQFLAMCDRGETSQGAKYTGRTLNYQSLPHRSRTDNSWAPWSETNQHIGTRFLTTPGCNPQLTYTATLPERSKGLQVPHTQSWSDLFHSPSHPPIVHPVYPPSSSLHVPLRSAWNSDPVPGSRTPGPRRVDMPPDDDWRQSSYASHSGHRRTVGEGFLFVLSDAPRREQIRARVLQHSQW
Chain of USP7 (Q93009 whole entry, looked up): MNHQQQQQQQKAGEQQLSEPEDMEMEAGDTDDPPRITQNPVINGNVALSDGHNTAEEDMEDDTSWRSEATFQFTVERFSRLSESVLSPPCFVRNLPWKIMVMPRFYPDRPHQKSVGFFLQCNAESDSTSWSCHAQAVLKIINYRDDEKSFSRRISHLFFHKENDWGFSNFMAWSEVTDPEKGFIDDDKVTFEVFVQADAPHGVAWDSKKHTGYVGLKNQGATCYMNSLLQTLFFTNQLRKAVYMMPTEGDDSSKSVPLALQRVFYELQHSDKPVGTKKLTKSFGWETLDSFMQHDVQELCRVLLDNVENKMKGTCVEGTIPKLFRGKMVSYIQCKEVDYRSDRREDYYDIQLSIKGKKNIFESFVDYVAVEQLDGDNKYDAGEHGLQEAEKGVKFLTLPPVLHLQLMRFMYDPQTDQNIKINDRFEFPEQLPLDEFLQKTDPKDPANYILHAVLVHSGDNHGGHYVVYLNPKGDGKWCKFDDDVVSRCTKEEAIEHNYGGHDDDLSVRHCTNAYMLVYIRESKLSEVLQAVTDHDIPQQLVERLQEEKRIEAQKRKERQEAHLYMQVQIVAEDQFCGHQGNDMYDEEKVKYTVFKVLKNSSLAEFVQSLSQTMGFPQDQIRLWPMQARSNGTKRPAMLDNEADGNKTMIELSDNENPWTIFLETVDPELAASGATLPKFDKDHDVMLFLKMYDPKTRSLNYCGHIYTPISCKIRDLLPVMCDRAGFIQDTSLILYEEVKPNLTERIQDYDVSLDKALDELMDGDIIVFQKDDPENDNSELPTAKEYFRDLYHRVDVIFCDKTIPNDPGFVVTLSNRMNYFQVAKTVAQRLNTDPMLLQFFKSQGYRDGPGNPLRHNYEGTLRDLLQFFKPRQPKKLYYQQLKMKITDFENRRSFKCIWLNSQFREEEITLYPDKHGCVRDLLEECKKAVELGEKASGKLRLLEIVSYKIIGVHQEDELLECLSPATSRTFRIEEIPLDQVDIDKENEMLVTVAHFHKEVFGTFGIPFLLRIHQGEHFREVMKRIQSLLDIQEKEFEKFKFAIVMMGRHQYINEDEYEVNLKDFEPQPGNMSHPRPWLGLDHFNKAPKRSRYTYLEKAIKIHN
Chain of USP46 (P62068 whole entry): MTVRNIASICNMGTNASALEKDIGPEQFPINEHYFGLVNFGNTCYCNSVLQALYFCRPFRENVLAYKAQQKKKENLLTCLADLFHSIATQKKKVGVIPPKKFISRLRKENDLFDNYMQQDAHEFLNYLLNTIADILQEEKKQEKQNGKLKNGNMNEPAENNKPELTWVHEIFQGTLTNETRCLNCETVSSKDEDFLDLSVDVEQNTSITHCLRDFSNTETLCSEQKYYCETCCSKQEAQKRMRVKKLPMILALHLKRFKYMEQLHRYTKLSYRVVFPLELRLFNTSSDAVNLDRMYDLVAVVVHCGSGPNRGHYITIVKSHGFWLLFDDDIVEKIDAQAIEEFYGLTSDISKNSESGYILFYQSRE

CCN(C(=O)CCl)C1CCCCC1
inactive: USP42 0.177 | USP46 -0.202 | USP47 -0.157 | USP48 -0.238 | USP5 0.443 | USP54 0.0425 | USP7 -0.372 | USP8 0.0715
